Source: PubChem BioAssay (NCATS)
Results filed as inconclusive are left out. Where a call stands in place of a potency, no number is given. Activity calls are given as the source filed them. Unless noted, the call rests on the fitted dose curve; in most records, active means well fitted curve in the direction sought with a large enough effect; inconclusive means small, poorly fitted or top-dose-only effect, or another doubt; inactive means no such curve, though single readings can be large; an effect the other way counts as inactive or inconclusive.

Assays:
[1] = qHTS profiling of the MIPE4 collection as inhibitors of Plasmodium falciparum (3D7) proliferation (AID 743344; call rule not given here); conditions: P. falciparum 3D7 in erythrocytes, SYBR Green DNA fluorescence, 72 h; at 28.5 µM unless noted
Summary of the method: (§1)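 Parasite DNA was quantified by SYBR Green I fluorescence (ex 485, em 535 nm) after overnight lysis in saponin/Triton buffer at room temperature. Cultures at 0.3% parasitemia and 2.5% hematocrit were first exposed to compound for 72 h at 37 C; signals were normalised to artemisinin (0.29 uM) and vehicle wells.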

[2] = qHTS profiling of the MIPE4 collection as inhibitors of Plasmodium falciparum (DD2) proliferation (AID 743345; call rule not given here); conditions: P. falciparum Dd2 in erythrocytes, SYBR Green DNA, 72 h; at 28.5 µM unless noted
Summary of the method: as §1

[3] = qHTS profiling of the MIPE4 collection as inhibitors of Plasmodium falciparum (DD2) proliferation (Rep 2) (AID 743346; call rule not given here); conditions: P. falciparum Dd2 in erythrocytes, SYBR Green DNA, 72 h; at 28.5 µM unless noted
Summary of the method: as §1

[4] = qHTS profiling of the MIPE4 collection as inhibitors of Plasmodium falciparum (HB3) proliferation (AID 743347; call rule not given here); conditions: P. falciparum HB3 in erythrocytes, SYBR Green DNA, 72 h; at 28.5 µM unless noted
Summary of the method: as §1

[5] = High-throughput drug toxicity screening in the BPDCN cell line Gen2.2 (AID 1224824; call rule not given here;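 further: cells exposed to compounds for 48 h before reading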); conditions: Gen2.2 BPDCN cells; at 45.8 µM (top of the series) unless noted
Summary of the method: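 Seed 500 exponentially growing Gen2.2 cells/well; add compounds by pin tool; incubate 48 h, 37 °C, 5% CO2; add CellTiter-Glo, 15 min RT; read luminescence. % activity vs DMSO (100%) and bortezomib (0%).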

[6] = High-throughput drug toxicity screening in the BPDCN cell line Cal-1 (AID 1224825; call rule not given here); conditions: Cal-1 BPDCN cell viability, qHTS; at 45.8 µM (top of the series) unless noted
Summary of the method: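 CellTiter-Glo luminescence after 48 h compound exposure; percent activity scaled with DMSO as 100% and bortezomib (9.2 uM final) as 0%. Cal-1 cells seeded at 500/well in RPMI, 10% FBS, no phenol red.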

[7] = qHTS Screen of the MIPE 4.0 Collection Against Ewings Sarcoma (TC32) (AID 1259256); further: nearly all actives have a fitted effect of over 45% in size; further: potency means the concentration at half of the fitted maximal effect
Summary of the method: (§2)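 Dose series incubated 48 h with cells in RPMI plus 5% FBS, glutamine and penicillin/streptomycin; cell viability then quantified via CellTiter-Glo.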

[8] = qHTS profiling for inhibitors of Plasmodium falciparum (HB3) proliferation (AID 743324); conditions: Plasmodium falciparum HB3 blood-stage proliferation; at 28.7 µM (top of the series)
Summary of the method: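 SYBR Green fluorescence (485 ex/535 em) of lysed cultures, incubated overnight at room temperature in the dark, quantifies parasite DNA. Infected erythrocytes at 0.3% parasitemia and 2.5% hematocrit were exposed 72 h; values normalized to DMSO and 0.29 uM artemisinin controls.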

[9] = qHTS assay for measurement of the activity of small molecule inhibitors on Zika virus induced Caspase-3 activity in human iPSC derived neural progenitor cells (hNPCs) (AID 1224857); further: nearly all actives have a fitted effect of over 65% in size; further: potency means the concentration at half of the fitted maximal effect
Summary of the method: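 hNPCs seeded 350 cells/well, cultured 16–20 h; compounds added 1 h before ZIKV (2 FFU/cell), 37 C 6 h. Caspase-Glo 3/7 luminescence after 30 min RT; % inhibition from induction scaled to uninfected (0%) and infected (100%) wells.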

[10] = qHTS Screen of the MIPE 4.0 Collection Against Ewings Sarcoma (RDES) (AID 1259252); further: potency means the concentration at half of the fitted maximal effect; nearly all actives have a fitted effect of over 35% in size
Summary of the method: as §2

[11] = qHTS Screen of the MIPE 4.0 Collection Against Ewings Sarcoma (EW8) (AID 1259255); further: nearly all actives have a fitted effect of over 35% in size; further: potency means the concentration at half of the fitted maximal effect
Summary of the method: as §2

[12] = Identifying Small Molecule Inhibitors of Pancreatic Cancer Stem Cells (Panc1, Spheroid) (AID 1259359); conditions: Panc1 spheroid cancer stem cell viability;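 further: potency means the concentration at half of the fitted maximal effect; compound exposure lasted 48 h before reading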
Summary of the method: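 After a 4 h attachment period, compounds were pinned into wells and cultures held 48 h under standard incubator conditions. Viability was then measured as CellTiter-Glo luminescence following 10 min at room temperature.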

[13] = qHTS assay for measurement of the activity of small molecule inhibitors on Zika virus induced Caspase-3 activity in human astrocytoma cells (AID 1224859)
Summary of the method: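 Luminescence read-out (Caspase-Glo 3/7, 30 min RT) of caspase activity in SNB-19 cells infected 6 h with ZIKV, 2 FFU/cell, after 1 h compound pretreatment; % inhibition from induction normalised to uninfected (0%) and infected (100%) wells.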

[14] = qHTS assay to identify small molecule inhibitors of chordoma cells - UCH-1 (AID 1259355); further: nearly all actives have a fitted effect of over 55% in size
Summary of the method: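 Screening used approved and investigational drugs in 15-point titration against 800 seeded cells per well. A fixed combination of auranofin with camptothecin, doxorubicin, rubitecan and topotecan followed compound addition, and growth was scored by CellTiter-Glo after 48hr.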

[15] = qHTS assay to identify small molecule inhibitors of chordoma cells - UCH-2 (AID 1259356)
[16] = Identifying Small Molecule Inhibitors of Pancreatic Cancer Stem Cells (SN12C, Adherent) (AID 1259358);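 further: cell survival measured after 48 h of compound exposure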
Summary of the method: (§3)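 Endpoint: ATP-based luminescence, 48 h drug exposure. Bortezomib at 9.2 uM final as full-kill control; DMSO vehicle as negative control; activity normalized between vehicle and cell-free wells.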

[17] = Identifying Small Molecule Inhibitors of Pancreatic Cancer Stem Cells (A278, Adherent) (AID 1259361);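 further: viability read after 48 h compound exposure; nearly all actives have a fitted effect of over 35% in size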
Summary of the method: as §3

[18] = Identifying Small Molecule Inhibitors of Pancreatic Cancer Stem Cells (Panc1, Adherent) (AID 1259362); conditions: Potency: viability; further: potency means the concentration at half of the fitted maximal effect
Summary of the method: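 Viability is scored by CellTiter-Glo luminescence 48 h after dosing, expressed as percent activity against vehicle and no-cell references. Spheroid formats rely on cells cultured 14 days in stem cell media beforehand.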

SMILES: Clc1ccc(COC(Cn2ccnc2)c2ccc(Cl)cc2Cl)cc1 (stereo unspecified)
- parasite growth, % of DMSO control [1]: 5.45%
- parasite growth remaining, % of DMSO control (lower = more inhibition) [2]: 6.85%
- parasite growth, % of control (lower = inhibition) [3]: 9.72%
- growth, % of control [4]: 3.47%
- cell viability, % of control (lower = more cytotoxic) [5]: 115%
- viability (% of control) [6]: 70.1%
- Potency [7]: 18.7 µM (active)

SMILES: CC(=O)Nc1ccc([C@H](C)C(=O)Nc2ncc(C(C)C)s2)cc1
- remaining proliferation (% of control), lower = more inhibition [8]: 93.4%
- parasite growth, % of DMSO control [1]: 5.36%
- parasite growth remaining, % of DMSO control (lower = more inhibition) [2]: 104%
- parasite growth, % of control (lower = inhibition) [3]: 7.23%
- cell viability, % of control (lower = more cytotoxic) [5]: 7.33%
- Potency [9]: 14.8 µM (active)
- Potency [10]: 2.96 µM (active)
- Potency [11]: 5.9 µM (active)
- Potency [7]: 4.18 µM (active)
- Potency [12]: 8.33 µM (active)

SMILES: CC=CC(=O)N(CC)c1ccccc1C
- parasite growth, % of DMSO control [1]: 92.3%
- parasite growth, % of control (lower = inhibition) [3]: 142%
- growth, % of control [4]: 99.4%
- cell viability, % of control (lower = more cytotoxic) [5]: 116%
- Potency [9]: inactive
- Potency [13]: inactive
- Potency [11]: inactive

SMILES: CC(C)NCC(O)COc1cccc2[nH]ccc12 (stereo unspecified)
- Potency [9]: inactive
- Potency [13]: inactive
- Potency [14]: inactive
- outcome [15]: inactive

SMILES: CCCCC1C(=O)N(c2ccccc2)N(c2ccccc2)C1=O
- Potency [9]: inactive
- Potency [13]: inactive
- Potency [14]: inactive
- outcome [15]: inactive

SMILES: OC[C@@H](O)[C@H](O)[C@H](O)[C@@H](O)CO
- Potency [9]: inactive
- Potency [13]: inactive
- Potency [14]: inactive
- outcome [15]: inactive

SMILES: O=C(NCCN1CCOCC1)c1ccc(Cl)cc1
- Potency [9]: inactive
- Potency [13]: inactive
- Potency [14]: inactive
- outcome [15]: inactive

SMILES: CC(=O)c1ccc(S(=O)(=O)NC(=O)NC2CCCCC2)cc1
- Potency [9]: inactive
- Potency [13]: inactive
- Potency [14]: inactive
- outcome [15]: inactive

SMILES: O=C(O)CCC(C(=O)O)N1C(=O)c2ccccc2C1=O (stereo unspecified)
- Potency [9]: inactive

SMILES: CC=CCC(C)C(O)C1C(=O)NC(CC)C(=O)N(C)CC(=O)N(C)C(CC(C)C)C(=O)NC(C(C)C)C(=O)N(C)C(CC(C)C)C(=O)NC(C)C(=O)NC(C)C(=O)N(C)C(CC(C)C)C(=O)N(C)C(CC(C)C)C(=O)N(C)C(C(C)C)C(=O)N1C (stereo unspecified)
- parasite growth, % of DMSO control [1]: 5.34%
- parasite growth remaining, % of DMSO control (lower = more inhibition) [2]: 6.98%
- parasite growth, % of control (lower = inhibition) [3]: 13.2%
- growth, % of control [4]: 4.04%
- cell viability, % of control (lower = more cytotoxic) [5]: 8.39%
- Potency [7]: inactive

SMILES: CC1=C(/C=C/C(C)=C/C=C/C(C)=C/C(=O)Nc2ccc(O)cc2)C(C)(C)CCC1
- remaining proliferation (% of control), lower = more inhibition [8]: -0.513%
- Potency [9]: inactive
- Potency [13]: inactive
- Potency [14]: inactive
- outcome [15]: inactive
- Potency [16]: inactive
- IC50 (viability decrease) [17]: 3.32 µM (active)
- Potency [18]: 23.5 µM (active)

SMILES: CC(=O)N[C@@H](CS)C(=O)O
- Potency [9]: inactive
- Potency [13]: inactive
- Potency [14]: inactive
- outcome [15]: inactive

SMILES: CCN1CCC[C@H]1CNC(=O)c1cc(S(N)(=O)=O)ccc1OC
- Potency [9]: inactive
- Potency [13]: inactive
- Potency [14]: inactive
- outcome [15]: inactive

SMILES: CC/C(=C(\c1ccccc1)c1ccc(OCCN(C)C)cc1)c1ccccc1
- Potency [9]: inactive
- Potency [13]: inactive
- outcome [15]: inactive

SMILES: Nc1nc(Cl)nc2c1ncn2[C@@H]1O[C@H](COP(=O)(O)OP(=O)(O)OP(=O)(O)O)C(O)[C@H]1O (stereo partly specified)
- Potency [9]: inactive
